This is an account of results in PubChem BioAssay (EPA / NIEHS).

Molecules are shown by their SMILES. Where “and” joins values, the source holds several entries; their conditions need not be identical. Identical values can stand only once. Results filed as inconclusive are left out. Where a structure was tested more than once in an assay, its records may differ in their call. Calls of active or inactive are those of the source. The calls were made as follows, unless noted: active = hit-call score of the fitted dose curve at least 0.9, where 1 is the maximum; inactive = score below 0.9.

The nature of assay [1]: CCTE_Shafer_MEA_dev_mutual_information_norm: CCTE's Neural Network Formation Assay for Mutual Information Normalization, Shafer Lab (AID 2284091).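 As to AC50: mutual information between electrodes summarised as area under curve across four recording days; potency is for a decrease in mutual information relative to DMSO.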 Put shortly:
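Developing rat cortical networks on 16-electrode MEA wells are treated throughout formation (DIV 0–12). Shared electrode information is recorded four times, converted to area-under-curve, and fitted for decreases against DMSO vehicle.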

The nature of assay [2]: CCTE_Shafer_MEA_dev_correlation_coefficient_mean: CCTE's Neural Network Formation Assay for Mean Correlation Coefficient, Shafer Lab (AID 2284093).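 As to AC50: well mean pairwise spike train correlation integrated as AUC over recording days 5 to 12; potency fitted for loss of correlation relative to DMSO vehicle wells.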 In outline:
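Read-out: well-mean correlation coefficient of spike trains between electrode pairs, collapsed over four recording days as trapezoidal area-under-the-curve. Developing rat cortical neuron networks grown on MEAs received test chemical continuously from plating.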

Read-out in assay [3]: Secreted IgG (sIgG), gene 3500
The assay can be described thus: BSK_BT_sIgG: BioMAP Diversity Plus: BT Assay for Secreted IgG (sIgG) Biomarker Activity (AID 2284226). To be noted: primary human B cells with PBMC. Put shortly:
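Read-out: ELISA for secreted IgG after 24 h of chemical exposure in a B cell plus PBMC co-culture. Values reflect upward-direction fitting against DMSO negative controls.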

Assay [4] can be described thus: BSK_BT_Bcell_Proliferation: Viability Assessment in the BioMAP Diversity Plus: BT Assay for B cell Proliferation (AID 2284227). To be noted: primary human B cells with PBMC. In outline:
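SRB-based protein staining (0.1% SRB after 10% TCA fixation, 560 nm) quantifies proliferation in human B cells co-cultured with PBMC, 72 h post-dosing, with signal gain scored relative to DMSO negative control.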

Read-out in assay [5]: Interleukin 6 (IL6), IL6 (gene 3569)
The assay can be described thus: BSK_BT_xIL6: BioMAP Diversity Plus: BT Assay for Interleukin 6 (IL6) Biomarker Activity (AID 2284228). To be noted: primary human B cells with PBMC. Put shortly:
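Readout: secreted IL-6 via Luminex xMAP multiplex, 24 h post-dosing. System: primary human B cells co-cultured with PBMC. Signal change scored relative to DMSO vehicle, positive fitting direction.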

Read-out in assay [6]: Interleukin 17A (IL17A), IL17A (gene 3605)
Put plainly: BSK_BT_xIL17A: BioMAP Diversity Plus: BT Assay for Interleukin 17A (IL17A) Biomarker Activity (AID 2284229). To be noted: primary human B cells with PBMC. In outline:
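Luminex xMAP readout of secreted IL-17A; human B cell + PBMC co-culture; 24 h post-dose; positive-direction fit vs DMSO negative control.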

Assay [7] is described as follows: BSK_BT_PBMCCytotoxicity: PBMC Cytotoxicity Assessment in the BioMAP Diversity Plus: BT Assay (AID 2284225).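 Also: PBMC viability measured by Alamar Blue dye reduction fluorescence.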 To be noted: primary human B cells with PBMC. Put shortly: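 PBMC (75,000/well) pretreated with compound 1 h, then activated with SEB and TSST-1 (20 ng/mL each final), incubated 90 h; Alamar Blue added 6 h, fluorescence read at 546/580 nm. Fitted relative to DMSO.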

Assay [8] is described as follows: CCTE_Shafer_MEA_acute_LDH: CCTE's Lactate Dehydrogenase Assay for Cytotoxicity in the Neural Acute Assay, Shafer Lab (AID 2284086; active = hit-call score of the fitted dose curve at least 0.9, where 1 is the maximum;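 also: active means LDH release rises above DMSO vehicle level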). Put shortly:
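Rat cortical neurons cultured on microelectrode arrays; baseline 40-min recording, compound added, second 40-min recording; medium then sampled for released LDH (colorimetric kit, 490 nm). DMSO = negative control.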

A short description of assay [9]: CCTE_Mundy_HCI_hNP1_Pro_ResponderAvgInten: CCTE's Proliferation Assay in human neuroprogenitor cells, Mundy Lab (AID 2284224; active = hit-call score of the fitted dose curve at least 0.9, where 1 is the maximum). Put shortly: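 Proliferation was scored as BrdU labelling intensity in human neural progenitors derived from WA09 embryonic cells, measured 26.25 hours after chemical dosing. Activity was fitted relative to DMSO.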
A short description of assay [10]: CCTE_Shafer_MEA_dev_AB: CCTE's Alamar Blue Assay for Cytotoxicity in the Neural Network Formation Assay, Shafer Lab (AID 2284083; active = hit-call score of the fitted dose curve at least 0.9, where 1 is the maximum;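 also: resazurin reduction fluorescence as viability of cultured neurons; twelve days of exposure from plating with re-dosing on DIV 5 and 9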). In outline:
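Fluorescent resazurin reduction serves as the viability read-out, with DMSO as negative control and baseline. Cells were primary rat cortical neurons grown on MEA plates and dosed from day 0 to day 12, treatment renewed on DIV 5 and 9.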
Background: The colour change of resazurin is a common sign of viable cells or microbes.

For the compound `OCC(O)CC(F)(F)C(F)(F)C(F)(F)C(F)(F)F` (centres undefined), the call in assay [1], in [2], in assay [3], in assay [4], in assay [5] and in assay [6] was inactive.

With `OC(O)C(F)(F)C(F)(F)F`, the outcome in assay [1], in assay [2], in assay [3], in assay [4], in assay [5] and in [6] was inactive.

Take `CC(C)(C)c1cc(CCC(=O)NCCCCCCNC(=O)CCc2cc(C(C)(C)C)c(O)c(C(C)(C)C)c2)cc(C(C)(C)C)c1O`: the outcome in assay [7], in assay [4], in [5] and in [6] was inactive. Besides, the AC50 – broadly, the concentration at which the activity in the assay is half-maximal – in [3] was 1.98 µM (active).

`CCN=C1C=CC(=C(c2ccc(N(CC)CC)cc2)c2ccc(N(CC)CC)cc2)c2ccccc21`: the call in assay [8] was inactive.

Turning to `O=C(O)C(F)(F)C(F)(F)C(F)(F)OC(F)(F)F`, the outcome in assay [1], in assay [2], in assay [7], in assay [3], in assay [4] and in assay [5] was inactive. In [6], the result was inactive.

As for `OCCCC(F)(F)C(F)(F)C(F)(F)C(F)(F)C(F)(F)C(F)(F)C(F)(F)C(F)(F)F`, in assay [9], the result was inactive. Moreover, the AC50 was 45.9 µM (active) and 44.5 µM (active) in assay [3]; 43.8 µM (active) and 31.8 µM (active) in [4]; 42.7 µM (active) and 21.9 µM (active) in assay [5]; 22.9 µM (active) and 21.7 µM (active) in [6].

Regarding `C=CC(=O)OCC(F)(F)C(F)(F)C(F)(F)COC(=O)C=C`, the AC50 in assay [10] was 7.96 µM (active); in assay [1], 1.73 µM (active); in assay [2] it was 8.13 µM (active); in assay [7], 9.5 µM (active) and 8.85 µM (active); in assay [3], 6.41 µM (active) and 7.8 µM (active); in assay [4], 9.4 µM (active) and 9.64 µM (active). Further, the AC50 in assay [5] is 10.4 µM (active) and 8.91 µM (active); in [6], 8.47 µM (active) and 6.45 µM (active). The outcome in assay [9] was inactive.

Consider `O=C(O)C(F)(F)C(F)(F)C(F)(F)OC(F)(C(F)(F)F)C(F)(F)F`, for which the outcome in assay [7], in assay [3], in assay [4], in [5] and in assay [6] was inactive.

Consider `NC(=O)C(F)(F)C(F)(F)C(F)(F)F`, for which the result in [1], in [2], in assay [3], in [4], in assay [5] and in assay [6] was inactive.

Take `NC(=O)C(F)(F)C(F)(F)C(F)(F)C(F)F`: the call in [1], in assay [2], in [7], in assay [3], in [4] and in assay [5] was inactive. In addition, in assay [6], the result was inactive.

As to `FC(F)(F)C(F)(F)C(F)(F)C(F)(F)C(F)(F)C(F)(F)C(F)(F)CCI`, the result in assay [1], in assay [2], in [7], in [3], in assay [4] and in assay [5] was inactive. Further, the outcome in [6] was inactive.

Take `O=S(=O)(O)CCC(F)(F)C(F)(F)C(F)(F)C(F)(F)F`: the compound was called inactive in assay [1], in [2], in assay [7], in [3], in assay [4] and in assay [5]. Further, the result in assay [6] was inactive.

On to `CNS(=O)(=O)C(F)(F)C(F)(F)C(F)(F)C(F)(F)C(F)(F)C(F)(F)C(F)(F)C(F)(F)F`, for which the result in [1], in assay [2], in assay [3], in assay [4], in assay [5] and in [6] was inactive. The AC50 in assay [3] was 27.6 µM (active).

Consider `OCC(F)(F)C(F)(F)C(F)(F)C(F)(F)C(F)(F)C(F)(F)CO`, for which the compound was called inactive in assay [1], in [2], in assay [3], in assay [4], in assay [5] and in assay [6].

Regarding `OCC(F)(F)C(F)(F)C(F)(F)CO`, the outcome in assay [1], in [2], in [3], in assay [4], in [5] and in [6] was inactive.

In the case of `O=C(Cl)C(F)(F)C(F)(F)C(F)(F)C(F)(F)C(F)(F)C(F)(F)C(F)(F)F`, the concentration at half-maximal activity (AC50) in assay [7] is 24.7 µM (active). The outcome in assay [7], in assay [3], in assay [4], in assay [5] and in [6] was inactive.

`C=CC(=O)OCCC(F)(F)C(F)(F)C(F)(F)C(F)(F)F`: the AC50 in [10] is 21.8 µM (active); in assay [2], 15 µM (active); in assay [7], 37.8 µM (active) and 25.8 µM (active); in assay [3] it was 36.7 µM (active) and 44.9 µM (active); in [4], 45.3 µM (active) and 46.6 µM (active); in [5] it was 39.6 µM (active) and 35.5 µM (active). Moreover, in assay [6], the half-maximal activity concentration (AC50) was 33.5 µM (active) and 10.7 µM (active). For the same compound, the compound was called inactive in assay [1].

As to `CN(C(=O)C(F)(F)C(F)(F)C(F)(F)F)[Si](C)(C)C`, the outcome in assay [7], in assay [3], in [4], in assay [5] and in assay [6] was inactive.

Regarding `O=C(O)C(F)(F)C(F)(F)C(F)(F)C(=O)O`, the outcome in [7], in assay [3], in [4], in [5] and in [6] was inactive.

For `NC(O)(C(F)(F)F)C(F)(F)F`, the compound was called inactive in assay [1], in assay [2], in assay [3], in [4], in assay [5] and in assay [6].

Turning to `NC(=O)C(F)(F)C(F)(F)C(F)(F)C(F)(F)C(F)(F)C(F)(F)C(F)(F)F`, the outcome in assay [9], in assay [7], in [3], in [4], in assay [5] and in assay [6] was inactive.

For `OCC(F)(F)C(F)(F)C(F)(F)C(F)(F)C(F)(F)C(F)(F)C(F)(F)C(F)(F)CO`, the AC50 was 24.4 µM (active) in [10]; 24.1 µM (active) in assay [2]; 49.8 µM (active) and 47.1 µM (active) in assay [3]; 46.8 µM (active) and 47.9 µM (active) in assay [4]; 48.7 µM (active) in assay [5]; 51.3 µM (active) and 19.6 µM (active) in [6]. In addition, the outcome in assay [1] was inactive.

As to `O=S(=O)(O)CCC(F)(F)C(F)(F)C(F)(F)C(F)(F)C(F)(F)C(F)(F)C(F)(F)C(F)(F)F`, the call in assay [1], in [2], in assay [3], in assay [4], in [5] and in assay [6] was inactive.

Take `O=C=Nc1cccc2c(N=C=O)cccc12`: the result in assay [7], in assay [4], in assay [5] and in assay [6] was inactive. In assay [3], the concentration at half-maximal activity (AC50) was 12 µM (active).

For `CC1=CC2C3C=CC(C3)C2C1C` (centres undefined), the result in assay [7], in assay [4] and in assay [6] was inactive. For the same compound, the AC50 was 20 µM (active) in assay [3] and 16.7 µM (active) in [5].

Take `CCN(CC)c1ccc(C=O)c(O)c1`: the result in assay [7], in assay [4], in assay [5] and in assay [6] was inactive. The AC50 in assay [3] is 20 µM (active).

In the case of `Cc1ccc(O)c(-n2nc3ccccc3n2)c1`, the result in assay [7], in assay [3], in assay [4], in [5] and in assay [6] was inactive.

For the compound `CO[Si](C)(CCC(F)(F)C(F)(F)C(F)(F)C(F)(F)C(F)(F)C(F)(F)F)OC`, the compound was classed as inactive in [1], in assay [2], in [3], in [4], in assay [5] and in assay [6].

On to `OCCCCC(F)(F)C(F)(F)C(F)(F)C(F)(F)F`, for which the compound was called inactive in assay [10], in assay [1], in assay [2], in assay [9], in [7] and in assay [3]. For the same compound, the outcome in [4], in assay [5] and in assay [6] was inactive.
